A number with no mark means an inactive call. Records with an inconclusive call do not appear. Active and inactive are the calls of the source. Unless noted, calls follow the shape of the dose curve; as a rule, active = well fitted curve in the direction sought with a large enough effect in the repeat runs; inconclusive = weak or mixed curves; inactive = no such curve, though single readings can be large; an effect the other way counts as inactive or inconclusive.

These results are taken from PubChem BioAssay (Tox21).

The target of test [1] is Luciferin 4-monooxygenase (Photinus pyralis) (UniProt P08659). The experiment in a line: qHTS assay to identify small molecule inhibitors of firefly luciferase (AID 1224835). Also: nearly all actives have a fitted effect of over 25% in size. In short, it runs like this:
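Quantitative HTS format; KM concentrations of both substrates. Purified P. pyralis FLuc activity quantified from luminescence images.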

Test [2] is described as follows: qHTS assay to identify small molecule antagonists of the estrogen related receptor signaling pathway with the pleiotropic PPARgamma coactivator (PGC) from Tox21 10K library - cell viability counter screen (AID 1224840; active = well fitted cell-killing curve with a large enough effect in the repeat runs, not every such curve was filed as active; also: nearly all actives have a fitted effect of over 40% in size). In short, it runs like this: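 PGC/ERR cells (2,000/well) plated 6 h, then compound-treated for 17.5 h at 37 C. Viability measured by CellTiter-Fluor fluorescence after 30 min at 37 C, multiplexed with the pathway assay.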

The target of test [3] is Thyrotropin receptor (Homo sapiens) (UniProt P16473). The experiment in a line: qHTS assay to identify small molecule agonists of the thyroid stimulating hormone receptor (TSHR) signaling pathway (AID 1224843; calls by dose curve; also: nearly all actives have a fitted effect of over 45% in size). In short, it runs like this:
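TSHR-expressing HEK293 cells (800 per well) were exposed to compounds for 30 min at room temperature. cAMP was then detected by HTRF competition with cAMP-d2 and anti-cAMP cryptate, read after 1 h at room temperature. Fifteen concentrations, triplicate.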
On the technique in general: qHTS replaces the single test concentration by a dilution series.

Test [4] is described as follows: qHTS assay to identify small molecule agonists of H2AX (AID 1224845; active = well fitted activation curve with a large enough effect in the signal ratio in the repeat runs, not every such curve was filed as active; the % refers to the signal ratio). Summed up: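 Wild-type CHO-K1 cells plated overnight, then exposed 3 hr at 37C to compounds at 15 concentrations (0.76% DMSO). Lysed, then HTRF anti-pH2AX(S139)-cryptate/anti-H2AX-d2 detection after 24 hr at room temperature; emissions 665 and 620 nm.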
The nature of test [5]: qHTS assay to identify small molecule agonists of H2AX - cell viability counter screen (AID 1224847; calls by dose curve; also: top concentration of the series differs between compounds; nearly all actives have a fitted effect of over 30% in size). In short, it runs like this: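 CHO-K1 cells plated overnight at 37C, then exposed 3 h at 37C to compounds at 15 concentrations (0.76% DMSO final). Viability by CellTiter-Glo luminescence after 30 min at room temperature.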
Test [6] is described as follows: qHTS RealTime-Glo MT Cell Viability Assay in HepG2 cells - 24 hour (AID 1224867). Also: nearly all actives have a fitted effect of over 50% in size. In short, it runs like this:
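Cells + NanoLuc/prosubstrate dispensed (600 cells/well) → 5 h at 37 C/5% CO2 → compounds in DMSO transferred → 40 h incubation at 37 C, luminescence read at 0, 8, 16, 24, 32, 40 h.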

Test [7] can be described thus: qHTS RealTime-Glo MT Cell Viability Assay in HEK293 cells - 32 hour (AID 1224868). Also: nearly all actives have a fitted effect of over 50% in size. Also: potency is read from the fitted curve at half-maximal effect. As to activity change, negative = cytotoxic: top concentration of the series differs between compounds. Summed up: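 Tox21 10K qHTS, HEK293, 600 cells/well, RealTime-Glo reagent co-dispensed with cells; 5 h preincubation, compound by pintool, 37 C, luminescence at 0–40 h.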
Test [8] is described as follows: qHTS RealTime-Glo MT Cell Viability Assay in HepG2 cells - 40 hour (AID 1224870). Also: nearly all actives have a fitted effect of over 50% in size. Also: potency is read from the fitted curve at half-maximal effect. Summed up: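 HepG2 cells mixed with RealTime-Glo MT reagents (NanoLuc plus cell-permeant prosubstrate) were seeded at 600 cells/well, incubated 5 h at 37 C/5% CO2, then pinned with compounds in DMSO; nonlytic luminescence tracked viability during 40 h treatment.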
Test [9] in a line: qHTS assay to identify small molecule antagonists of the constitutive androstane receptor (CAR) signaling pathway - cell viability counter screen (AID 1224837). Also: nearly all actives have a fitted effect of over 45% in size. Summed up: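 HepG2 cells stably carrying hCAR and CYP2B6-2.2kb reporter, stimulated with 50 nM CITCO and compounds at 15 concentrations for 23 h at 37 C. Viability measured by CellTiter-Fluor fluorescence.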
The target of test [10] is Nuclear receptor subfamily 1 group I member 3 (Homo sapiens) (UniProt Q14994). The experiment in a line: qHTS assay to identify small molecule antagonists of the constitutive androstane receptor (CAR) signaling pathway (AID 1224838). Also: nearly all actives have a fitted effect of over 40% in size. In short, it runs like this:
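HepG2 cells stably carrying hCAR and a CYP2B6-2.2kb luciferase reporter, seeded 4 hrs before compound (15 concentrations). Stimulated with 50 nM CITCO for 24 hr at 37 C. ONE-Glo luminescence read after 30 min at room temperature.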

Test [11] in a line: A CellTox Green Cytotoxicity Assay to monitor cytotoxicity in HEK293 cells - 0 hour (AID 1224869). Also: nearly all actives have a fitted effect of over 50% in size. In short, it runs like this:
(§1)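 HEK293 cells, 600/well, were preincubated 5 hours and then exposed to compounds at 37 C for up to 40 hours. A cell-impermeant cyanine dye staining dead-cell DNA was read by fluorescence at 0, 8, 16, 24, 32 and 40 h time points.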

Test [12] is described as follows: A CellTox Green Cytotoxicity Assay to monitor cytotoxicity in HEK293 cells - 40 hour (AID 1224871). Also: nearly all actives have a fitted effect of over 45% in size. In short, it runs like this: as §1
The nature of test [13]: qHTS assay to identify small molecule agonists of the constitutive androstane receptor (CAR) signaling pathway - cell viability counter screen (AID 1224836). Also: nearly all actives have a fitted effect of over 45% in size. Summed up:
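HepG2 cells stably carrying hCAR and a CYP2B6-2.2kb reporter; 15-concentration compounds plus PK11195 (final 0.75 uM), 23 hr at 37 C/5% CO2. Viability read by CellTiter-Fluor fluorescence.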

Test [14] concerns the target Nuclear receptor subfamily 1 group I member 3 (Homo sapiens) (UniProt Q14994). In words: qHTS assay to identify small molecule agonists of the constitutive androstane receptor (CAR) signaling pathway (AID 1224839). Also: nearly all actives have a fitted effect of over 15% in size. Summed up: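 HepG2 cells stably co-transfected with hCAR and a CYP2B6-2.2kb luciferase reporter; compounds at 15 concentrations with 0.75 uM PK11195 present. After 24 hr at 37 C, luciferase read by ONE-Glo luminescence.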

The nature of test [15]: qHTS assay to identify small molecule agonists of the hypoxia (HIF-1) signaling pathway - cell viability counter screen (AID 1224844; calls by dose curve; also: nearly all actives have a fitted effect of over 50% in size). Summed up: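 HRE-bla ME-180 cells, 2,000/well in 0.5% dialyzed FBS medium, treated 17 h at 37C with compounds. Viability read in the same wells as the bla reporter, by CellTiter-Glo luminescence after 30 min at room temperature.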
The nature of test [16]: qHTS assay to identify small molecule agonists of the hypoxia (HIF-1) signaling pathway (AID 1224846; active = well fitted activation curve with a large enough effect in the signal ratio in the repeat runs, not every such curve was filed as active; the % refers to the signal ratio). Summed up: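 HRE-bla ME-180 beta-lactamase reporter cells in medium with 0.5% dialyzed FBS, pre-incubated 5 h then exposed to compounds 17 h at 37C, 5% CO2; reporter induction read with CCF4-AM FRET substrate.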
A short description of test [17]: qHTS assay to identify small molecule antagonists of the estrogen related receptor signaling pathway with the pleiotropic PPARgamma coactivator (PGC) from Tox21 10K library (AID 1224841; call rule not given here). Summed up: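 PGC/ERR cell line, 2,000 cells/well, pre-incubated 6 hours at 37 C, then exposed to compounds for 18 hours at 37 C; luciferase read with One-Glo luminescence after 30 min at room temperature.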

The nature of test [18]: qHTS assay to identify small molecule agonists of the estrogen related receptor signaling pathway with the pleiotropic PPARgamma coactivator (PGC) from Tox21 10K library (AID 1224842). Also: nearly all actives have a fitted effect of over 15% in size. Summed up:
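PGC/ERR reporter cells (NTP line) were seeded 2,000 per well, rested 6 h at 37 C/5% CO2, then pin-dosed with compounds in DMSO for 18 h at 37 C; luciferase read by One-Glo luminescence after 30 min at room temperature.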

Test [19] in a line: qHTS assay to identify small molecule antagonists of the estrogen related receptor (ERR) signaling pathway from Tox21 library (AID 1224848). Also: nearly all actives have a fitted effect of over 50% in size. Summed up: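 Cells: ERR line, 2,000/well; 6 h preincubation 37 C/5% CO2. Cpd in DMSO via pin tool; 18 h, 37 C. ONE-Glo, 30 min RT, luminescence.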
Test [20] in a line: qHTS assay to identify small molecule agonists of the estrogen related receptor (ERR) signaling pathway from Tox21 library (AID 1224849; calls by dose curve; also: nearly all actives have a fitted effect of over 15% in size). Particulars: ERR reporter cell line, ONE-Glo luciferase, 18 h; at 92.4 µM (top of the series) unless noted. In short, it runs like this: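 ERR reporter cells (NTP line) pre-incubated 6 hours at 37 C, then exposed to compounds for 18 hours at 37 C. ONE-Glo luciferase luminescence was read after 30 minutes at room temperature.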
% is scaled to controls: 0 for no effect and ±100 for the full control effect.

Sequence of Nuclear receptor subfamily 1 group I member 3 (Homo sapiens) (Q14994 whole entry, looked up): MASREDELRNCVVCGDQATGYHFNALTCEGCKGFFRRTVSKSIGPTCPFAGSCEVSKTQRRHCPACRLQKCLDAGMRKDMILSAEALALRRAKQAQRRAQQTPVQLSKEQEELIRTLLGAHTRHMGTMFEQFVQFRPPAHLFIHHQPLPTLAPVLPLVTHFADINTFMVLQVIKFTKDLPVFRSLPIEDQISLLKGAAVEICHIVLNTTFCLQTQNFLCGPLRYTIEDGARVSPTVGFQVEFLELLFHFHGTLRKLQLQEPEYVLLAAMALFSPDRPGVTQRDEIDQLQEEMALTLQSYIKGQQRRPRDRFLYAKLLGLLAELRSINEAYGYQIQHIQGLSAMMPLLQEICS
Sequence of Thyrotropin receptor (Homo sapiens) (P16473 whole entry, looked up): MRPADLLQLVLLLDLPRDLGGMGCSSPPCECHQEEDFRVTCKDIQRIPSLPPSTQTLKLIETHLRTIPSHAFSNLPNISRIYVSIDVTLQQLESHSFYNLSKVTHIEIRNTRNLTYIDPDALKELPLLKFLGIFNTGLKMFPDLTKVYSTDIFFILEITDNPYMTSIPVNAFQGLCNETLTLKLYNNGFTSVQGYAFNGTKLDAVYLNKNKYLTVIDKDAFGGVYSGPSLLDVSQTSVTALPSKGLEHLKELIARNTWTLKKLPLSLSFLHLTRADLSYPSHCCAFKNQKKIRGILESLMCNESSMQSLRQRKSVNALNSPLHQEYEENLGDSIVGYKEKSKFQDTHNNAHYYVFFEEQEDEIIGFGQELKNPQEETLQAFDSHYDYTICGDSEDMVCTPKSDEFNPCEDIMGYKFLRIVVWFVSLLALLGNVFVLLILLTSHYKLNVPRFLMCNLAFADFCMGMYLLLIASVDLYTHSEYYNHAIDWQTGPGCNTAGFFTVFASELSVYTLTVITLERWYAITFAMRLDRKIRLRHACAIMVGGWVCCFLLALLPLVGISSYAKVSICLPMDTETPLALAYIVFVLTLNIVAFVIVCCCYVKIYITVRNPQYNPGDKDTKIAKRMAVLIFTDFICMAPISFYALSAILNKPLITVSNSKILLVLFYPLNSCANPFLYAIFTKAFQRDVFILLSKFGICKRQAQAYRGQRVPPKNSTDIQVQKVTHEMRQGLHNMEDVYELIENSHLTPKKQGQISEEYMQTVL
Sequence of Luciferin 4-monooxygenase (Photinus pyralis) (P08659 whole entry, looked up): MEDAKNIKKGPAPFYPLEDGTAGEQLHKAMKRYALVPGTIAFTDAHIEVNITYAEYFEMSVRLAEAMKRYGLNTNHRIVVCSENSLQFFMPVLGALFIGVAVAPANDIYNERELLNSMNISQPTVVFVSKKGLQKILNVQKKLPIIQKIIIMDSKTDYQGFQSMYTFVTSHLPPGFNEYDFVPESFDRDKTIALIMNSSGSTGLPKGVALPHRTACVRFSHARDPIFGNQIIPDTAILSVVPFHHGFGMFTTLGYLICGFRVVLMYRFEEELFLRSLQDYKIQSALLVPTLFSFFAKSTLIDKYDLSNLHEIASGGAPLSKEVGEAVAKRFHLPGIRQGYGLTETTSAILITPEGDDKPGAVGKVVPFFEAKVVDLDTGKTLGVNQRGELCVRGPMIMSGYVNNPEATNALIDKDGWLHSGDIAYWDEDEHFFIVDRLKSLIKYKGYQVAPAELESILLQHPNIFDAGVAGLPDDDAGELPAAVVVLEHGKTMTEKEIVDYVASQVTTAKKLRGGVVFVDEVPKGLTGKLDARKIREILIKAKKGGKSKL

In the case of `CCCCOc1cc(C(=O)NCCN(CC)CC)c2ccccc2n1`, the Potency entry in [1], in test [2], in test [3], in test [4], in [5] and in test [6] was “inactive” throughout. Besides, in test [8], the Potency result is “inactive”. Further, in [7], the Potency was 21.3 µM (active).

`Cc1onc(-c2ccccc2)c1C(=O)Cl`: the Potency entry in [1], in [9], in test [10], in test [2], in [3] and in [4] was “inactive” each time. The Potency entry in test [5], in test [6], in test [7], in [11] and in [12] was “inactive” in each case.

In the case of `CCCCCCC`, the Potency entry in test [13], in test [9], in test [10], in test [14], in [2] and in test [3] was “inactive” each time. The Potency result in test [15], in test [4], in test [5], in test [6], in test [7] and in test [11] was “inactive” throughout. Also, the Potency entry in test [8] and in test [12] was “inactive” in each case. Moreover, the call in test [16] was inactive.

As to `NC(Cc1ccc(F)cc1)C(=O)O` (centres undefined), in test [1], the activity change, negative = inhibition was 1.28% [at 10.5 µM]. For the same compound, the viability change, negative = cytotoxic in test [2] was 2.83% [at 8.39 µM]. For the same compound, the activity, negative = inhibition in test [17] was 25.2% [at 8.39 µM]; in test [19], 1.15% [at 8.39 µM]. Moreover, the activation in [18] is 1.4% [at 8.39 µM]; in [3], 1.31% [at 8.39 µM]. The activity change, negative = cytotoxicity in test [15] is 1.08% [at 6.97 µM]; in [5] it was 0.454% [at 14 µM]; in test [6], -1.43% [at 6.97 µM]. For the same compound, the activity change, positive = activation in test [20] was 0.59% [at 8.39 µM]. Moreover, the activity change, negative = cytotoxic in test [7] is -0.0847% [at 6.97 µM]; in test [8], -10.7% [at 6.97 µM]. Moreover, in [11], the cytotoxicity is 7.03% [at 6.97 µM]. For the same compound, the cytotoxicity increase in test [12] was 10% [at 6.97 µM].

Turning to `CC1(C)O[C@@H]2C[C@H]3[C@@H]4CCC5=CC(=O)CC[C@]5(C)[C@@]4(F)[C@@H](O)C[C@]3(C)[C@]2(C(=O)CCl)O1`, the Potency entry in test [1], in [10], in test [14], in test [2], in [3] and in test [4] was “inactive” each time. Moreover, the Potency result in [5], in [6], in test [11] and in [12] was “inactive” each time.

`Cc1ccccc1C(=O)Nc1ccc(C(=O)N2CCCC(O)c3cc(Cl)ccc32)c(C)c1` (centres undefined): the Potency result in [13], in test [9], in [10], in test [14], in [2] and in [17] was “inactive” in each case. Also, the Potency result in [18], in test [4], in test [5], in test [6], in test [8] and in test [12] was “inactive” throughout. For the same compound, the compound was called inactive in test [16]. Further, the activity change, positive = activation in [20] is -27% [at 42.5 µM].

With `Cc1ccc([N+](=O)[O-])c(N)c1`, the Potency entry in test [13], in test [9], in [10], in test [2], in test [17] and in test [18] was “inactive” throughout. In addition, the Potency entry in test [3], in test [15], in test [4], in test [5], in test [19] and in [6] was “inactive” in each case. For the same compound, the Potency result in test [7], in test [11] and in [12] was “inactive” throughout. Moreover, the result in test [16] was inactive. The activity change, positive = activation in [20] was -10.6%.

As for `Cn1cnc2c(F)c(Nc3ccc(Br)cc3Cl)c(C(=O)NOCCO)cc21`, the Potency entry in test [13], in [9], in test [10], in [14], in test [2] and in test [17] was “inactive” throughout. Besides, the Potency result in test [18], in [15], in test [19], in test [7] and in test [12] was “inactive” in each case. Also, in test [16], the compound was called inactive. Further, the activity change, positive = activation in test [20] is -7.67% [at 42.5 µM]. For the same compound, the Potency in test [8] is 0.674 µM (active).

As for `CCCN(CCC)C(=O)C(CCC(=O)O)NC(=O)c1ccccc1` (centres undefined), the Potency entry in [13], in test [9], in test [10], in test [14], in test [2] and in [17] was “inactive” each time. For the same compound, the Potency entry in test [18], in test [5], in test [19], in test [6], in test [7] and in test [11] was “inactive” each time. For the same compound, the Potency entry in test [12] was “inactive”. In addition, in test [20], the activity change, positive = activation is 0.999% [at 42.5 µM].

Take `CC(C)NC[C@@H](O)COc1cccc2ccccc12`: the Potency result in test [13], in test [9], in test [10], in test [14], in test [2] and in test [15] was “inactive” each time. Also, the Potency entry in test [4], in [5], in test [6], in test [7], in [11] and in [12] was “inactive” each time.
